Compound activity as filed in PubChem.
A selection: hits, their analogues and other compounds. The true share with any hit is near 10%.
JMJD2A Tudor: qHTS Assay for Inhibitors of JMJD2A-Tudor Domain | Lysine-specific demethylase 4A (Homo sapiens), O75164 | 4.4% of 390,000 active | Potency, µM (top dose mostly 114 µM), without a hit: top-dose activity change, negative = inhibition, most hits filed as inhibitors | AlphaScreen JMJD2A-Tudor / H3K4me3 peptide binding; further: potency means the concentration at half of the fitted maximal effect; on the % scale 0 is the no-effect control and ±100 the full control effect; nearly all actives have a fitted effect of over 50% in size
HP1b chromo inh: HTS for Inhibitors of HP1-beta Chromodomain Interactions with Methylated Histone Tails | Chromobox protein homolog 1 (Homo sapiens), P83916 | AlphaScreen HP1-beta / biotin-H3K9me3 peptide binding | 0.56% of 390,000 active | Potency, µM (top dose mostly 114 µM), for inactives: at the highest dose activity change, negative = inhibition, most hits filed as inhibitors; further: potency means the concentration at half of the fitted maximal effect; nearly all actives have a fitted effect of over 70% in size
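HP1-beta protein (50 nM final) preincubated 30 min at room temperature with biotinylated H3(1-18)K9me3 peptide (50 nM) in PBS pH 7.4, 0.01% Tween-20, then compound added for 30 min. AlphaScreen streptavidin donor/nickel chelate acceptor beads (10 ug/mL final), 30 min dark, luminescence read.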
Six1-Eya2 inh: qHTS Assay for Inhibitors of the Six1/Eya2 Interaction; Homeobox protein SIX1 (Homo sapiens) + Protein phosphatase EYA2 (Homo sapiens), …; AlphaScreen GST-Six1/His-Eya2 binding, biochemical; active compounds read low; activity change, % (test concentration not listed); 0.56% of 360,000 active; AID 651725, 2012; in the data active means activity change below about -65%; inconclusive means mostly about -30% to -63%; further: on the % scale 0 is the no-effect control and ±100 the full control effect
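Compounds are tested against tagged Six1 and Eya2 proteins bridged by glutathione donor and nickel acceptor beads; after a one-hour incubation at 37 °C without light, AlphaScreen emission is recorded.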
BAZ2B block: qHTS Assay for Inhibitors of BAZ2B; AlphaScreen BAZ2B-H3K14Ac peptide displacement; Potency, µM (titrated, usually from 114 µM), inactives show at the highest dose activity change, negative = inhibition, usual class: inhibitors; 4.4% of 360,000 active; AID 504333, 2011; further: potency means the concentration at half of the fitted maximal effect; on the % scale 0 is the no-effect control and ±100 the full control effect; nearly all actives have a fitted effect of over 60% in size
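Multi-concentration screen (max 110 uM) measuring displacement of acetylated histone H3 peptide from BAZ2B by AlphaScreen, using 50 nM protein, 50 nM peptide and 10 ug/mL streptavidin donor plus Ni-chelate acceptor beads.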
CtBP-E1A inh: qHTS Assay for Inhibitors of the CtBP/E1A Interaction; activity change, % (test concentration not listed); CtBP / adenovirus E1A interaction (AlphaScreen); AlphaScreen GST-E1A/His-CtBP binding, 1536-well; active compounds read low; AID 651724, 2012; 0.49% of 340,000 active; in the data active means activity change below about -65%; inconclusive means mostly about -30% to -63%; further: on the % scale 0 is the no-effect control and ±100 the full control effect
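Homogeneous bead-based format: GST-tagged E1A captured on glutathione donor beads, His-tagged CtBP on nickel acceptor beads; compounds precede bead addition by 2 h at 37 °C.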
G9a block: qHTS Assay for Inhibitors of Histone Lysine Methyltransferase G9a; Histone-lysine N-methyltransferase EHMT2 (Homo sapiens), Q96KQ7; G9a H3K9 monomethylation, AlphaScreen, 2 h; AID 504332, 2011; Potency, µM (series often up to 102 µM), for inactives: top-dose activity, negative = inhibition, actives largely listed as inhibitors; 8.8% of 350,000 active; further: potency means the concentration at half of the fitted maximal effect; on the % scale 0 is the no-effect control and ±100 the full control effect; nearly all actives have a fitted effect of over 75% in size
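G9a (20 nM) preincubated 15 min RT with compounds, then 500 nM biotinylated H3K9 peptide and 20 uM SAM added; 2 h RT reaction. Monomethyl-H3K9 product detected by AlphaScreen with anti-H3K9me1 antibody, streptavidin donor and anti-rabbit IgG acceptor beads.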
* = called active by the depositor; [ ] = remark or other dose. Unless noted, the call rests on the fitted dose curve; in most records, active means well fitted inhibition curve with a large enough effect; inconclusive means small, poorly fitted or top-dose-only effect; inactive means no such curve, though single readings can be large or run the other way.

What do the screens show for `COc1cccc(OC)c1OCCCCCCN1CCN(C)CC1`?
JMJD2A Tudor: -14%; HP1b chromo inh: 41%; Six1-Eya2 inh: 5; BAZ2B block: 3%; G9a block: -5%[2.33 µM]

Results for CCOc1ccc(NC(=O)NC(C)c2c(-n3cccc3)sc3c2CCN(CC)C3)cc1 (stereo not given) ?
JMJD2A Tudor: inconclusive; HP1b chromo inh: -15%; BAZ2B block: inconclusive; G9a block: inconclusive

Results for COc1ccc(-c2nc(SCC(=O)NC3CCCC3)c(-c3ccc(F)cc3)[nH]2)cc1OC ?
JMJD2A Tudor: inconclusive; HP1b chromo inh: -18%; BAZ2B block: inconclusive; G9a block: inconclusive

Results for CCCCCCCCC#CCC#CCC#CCCCC(=O)O ?
G9a block: 21%[59 µM]

Results for COc1ccccc1CNC(=O)CCCN1C(=O)CSc2c1c(C)nn2-c1ccccc1 ?
JMJD2A Tudor: -23%; HP1b chromo inh: 48%; BAZ2B block: -14%; G9a block: -1%[59 µM]

Results for COC(=O)c1ccn(-c2nc(-c3ccc(Cl)cc3)cc(C(F)(F)F)n2)n1 ?
JMJD2A Tudor: 3%; HP1b chromo inh: 37%; BAZ2B block: -9%; G9a block: 1%[59 µM]

Results for CC(C)C(=O)Nc1ccc(C(=O)N/N=C/c2cc(Br)cc(Br)c2O)cc1 ?
JMJD2A Tudor: inconclusive; HP1b chromo inh: 9%; Six1-Eya2 inh: -1; BAZ2B block: 7.9µM*; CtBP-E1A inh: -11

Results for CCOC(=O)/C(N=Nc1ccc2c(c1)OCO2)=C(\C)O ?
JMJD2A Tudor: 50µM*; HP1b chromo inh: -21%; Six1-Eya2 inh: -18; BAZ2B block: inconclusive; CtBP-E1A inh: -22; G9a block: inconclusive

What do the screens show for `COc1ccc(C(C(=O)NC2CCCC2)N(C(=O)c2ccco2)c2ccc(OC)c(OC)c2)cc1` (stereo not given)?
JMJD2A Tudor: -14%; HP1b chromo inh: 24%; Six1-Eya2 inh: 3; BAZ2B block: -6%; CtBP-E1A inh: 8; G9a block: 13%[59 µM]

How did Cc1cccc2sc(NNC(=O)c3ccc(S(=O)(=O)N4CC(C)CC(C)C4)cc3)nc12 (stereo not given) do in these assays?
JMJD2A Tudor: 22µM*; HP1b chromo inh: -16%; Six1-Eya2 inh: 0; BAZ2B block: 8.9µM*; CtBP-E1A inh: -1; G9a block: 50µM*

What do the screens show for `Cc1oc(-c2ccccc2F)nc1CS(=O)(=O)CC(=O)N1CCN(Cc2ccccc2)CC1`?
JMJD2A Tudor: -20%; HP1b chromo inh: 11%; Six1-Eya2 inh: 4; BAZ2B block: -22%; CtBP-E1A inh: -9; G9a block: 50µM*

Results for COc1ccc(Nc2oc(COc3ccc(C)cc3)nc2C#N)cc1 ?
JMJD2A Tudor: 89µM*; HP1b chromo inh: -35%; Six1-Eya2 inh: -20; BAZ2B block: inconclusive; CtBP-E1A inh: -9; G9a block: inconclusive

What do the screens show for `N#Cc1ccccc1NC(=S)NC(=O)C1CCC1`?
JMJD2A Tudor: 1%; HP1b chromo inh: 31%; Six1-Eya2 inh: 3; BAZ2B block: -12%; CtBP-E1A inh: -1; G9a block: 71µM*

How did O=C(c1cccc(Cl)c1)N1CCN(C2CCCCCC2)CC1 do in these assays?
JMJD2A Tudor: 7.9µM*; HP1b chromo inh: 25µM*; Six1-Eya2 inh: -2; BAZ2B block: 45µM*; CtBP-E1A inh: -3; G9a block: 20µM*

How did CC(=O)Nc1ccc(-c2ccnc3c2CC(C(=O)Nc2cccc(OC(F)(F)F)c2)O3)cc1 (stereo not given) do in these assays?
Six1-Eya2 inh: -1; CtBP-E1A inh: -3

Results for C/C(=N\N=C1\NC(=O)C(CC(=O)O)S1)c1ccccn1 (stereo not given) ?
JMJD2A Tudor: inconclusive; HP1b chromo inh: 51%; Six1-Eya2 inh: inconclusive; BAZ2B block: 50µM*; CtBP-E1A inh: inconclusive

Results for CN1CCN(C(=S)Nc2cccc(S(=O)(=O)N(C)C)c2)CC1 ?
JMJD2A Tudor: -4%; HP1b chromo inh: -9%; Six1-Eya2 inh: -2; BAZ2B block: -17%; CtBP-E1A inh: 3; G9a block: 0%[59 µM]

Results for Cc1ccc(CNC(=O)c2sc3ccc(S(=O)(=O)N4CCCCC4)cc3c2N)cc1 ?
BAZ2B block: 0%; G9a block: 45µM*

What do the screens show for `COCCN1Cc2cccc(C(=O)Nc3ccc(C)c(C)c3)c2C1=O`?
JMJD2A Tudor: -6%; HP1b chromo inh: 23%; Six1-Eya2 inh: -74*; BAZ2B block: -4%; CtBP-E1A inh: -79*; G9a block: -13%

How did Nc1ccc2c(c1)C(=O)C(=O)c1ccccc1-2 do in these assays?
JMJD2A Tudor: inconclusive; HP1b chromo inh: 20µM*; Six1-Eya2 inh: inconclusive; BAZ2B block: inconclusive; CtBP-E1A inh: inconclusive; G9a block: 6%[0.501 µM]

How did O=C1CC(Cc2ccccc2)C(=O)N1CCCn1ccnc1 (stereo not given) do in these assays?
BAZ2B block: 50µM*; G9a block: inconclusive

How did CC(C)(C)NC(=O)CN(Cc1ccc2c(c1)OCO2)C(=O)CNS(=O)(=O)c1ccccc1 do in these assays?
JMJD2A Tudor: 79µM*; HP1b chromo inh: 6%; Six1-Eya2 inh: 20; BAZ2B block: 0%; CtBP-E1A inh: -9; G9a block: 17%

Results for COc1ccc(-c2nc3ccccc3n3c(-c4ccccc4)c4c(=O)n(C)c(=O)n(C)c4c23)cc1OC ?
JMJD2A Tudor: -9%; HP1b chromo inh: 18%; BAZ2B block: -6%; G9a block: -20%[59 µM]

Results for COCCOc1cc(N(CC(=O)N(C)C)S(=O)(=O)c2ccccc2)c(Cl)cc1Cl ?
JMJD2A Tudor: -2%; HP1b chromo inh: 62%; Six1-Eya2 inh: 0; BAZ2B block: 0%; CtBP-E1A inh: 4; G9a block: inconclusive

Results for COc1cccc(N2C(=O)C(c3ccccc3)=C(c3nc4ccccc4s3)C2NC(C)=O)c1 (stereo not given) ?
JMJD2A Tudor: -31%; HP1b chromo inh: 1%; Six1-Eya2 inh: -11; BAZ2B block: -36%; CtBP-E1A inh: -16; G9a block: 8%[12.7 µM]

Results for N#Cc1cccc(S(=O)(=O)NCC(=O)NCc2ccc3c(c2)OCO3)c1 ?
JMJD2A Tudor: -9%; HP1b chromo inh: 36%; Six1-Eya2 inh: 3; BAZ2B block: 11%; CtBP-E1A inh: 6; G9a block: inconclusive

How did Cc1ccc(-c2nn(CC(=O)NC3CCCC3)c3c2cnc2ccc(F)cc23)cc1C do in these assays?
JMJD2A Tudor: -8%; HP1b chromo inh: 17%; BAZ2B block: -11%; G9a block: 6%[59 µM]

How did COc1ccc(NC(=O)C2(C)Cc3c(-c4cccc(NC(C)=O)c4)ccnc3O2)cn1 (stereo not given) do in these assays?
Six1-Eya2 inh: -2; CtBP-E1A inh: 5
